Consider 88 compounds from PubChem BioAssay AID1554 (Broad Institute, 2009).

Hit rate of the full screen: of about 300,000 compounds, about 520 (0.17%) were called active. Rule as the data show it: active = inhibition above about 50%; inconclusive = no clear call, values can overlap the other calls; inactive = below that. This excerpt belongs to a sample that is enriched for actives.

Usually inhibition stands for the change of the read-out against control, counted positive when it falls.

The experiment can be described thus: PubChem AID 1554. The following applies: BJeLR (HRASV12) viability, CellTiter-Glo ATP luminescence, 48 h; stronger effect = higher value; concentration not given here. (In ATP-based viability assays light output follows the ATP content of the culture.)
As for `C=CCNc1nc(N)c([N+](=O)[O-])c(NC2CCCCC2)n1`, the inhibition was -1.25% (inactive).

With `CCOC(=O)CNc1nc(Cl)nc(Nc2ccc(OC)cc2OC)n1`, the inhibition was -1.85% (inactive).

In the case of `CCCCCN1CC(O)=C(c2ccccc2)C1=N`, the inhibition is -8.91% (inactive).

As for `O=C(NC(Nc1nc2ccc([N+](=O)[O-])cc2s1)(C(F)(F)F)C(F)(F)F)c1ccccc1`, the inhibition is 77.1% (active).

`NS(=O)(=O)c1ccc(CNC(=O)c2cnccn2)cc1`: the inhibition was 4.27% (inactive).

As for `CCN1C(=O)N[C@@H](c2ccccc2)C(C(=O)OC)=C1C`, the inhibition is 2.76% (inactive).

As for `Cc1ccc(O)c(/C=N/NC(=O)COc2ccc3c(C)cc(=O)oc3c2)c1`, the inhibition was -1.41% (inactive).

For `COC(=O)CCSc1cc([N+](=O)[O-])cc2c1c(C1OCCS1)nn2-c1ccccc1` (stereo not drawn), the inhibition was 3.81% (inactive).

`Cn1c(Cc2cccs2)nnc1SCC(=O)Nc1ccccc1`: the inhibition is -23.8% (inactive).

On to `COC(=O)c1c(C(=O)OC)c(-c2cccc(C)c2)n2c1CS(=O)C2` (stereo not drawn), for which the inhibition is 0.411% (inactive).

For the compound `O=C(NNc1c2ccccc2nc2ccccc12)c1cc2ccccc2cc1O`, the inhibition is 11.9% (inactive).

Take `COc1ccc(S(=O)(=O)N2CCOC2CNC(=O)C(=O)NCc2ccc(F)cc2)cc1` (stereo not drawn): the inhibition is 6.34% (inactive).

For the compound `Cc1ccc(S(=O)(=O)N2CCCC2C(=O)OCc2nc3sc(C)c(C)c3c(=O)[nH]2)cc1` (stereo not drawn), the inhibition is 2% (inactive).

With `O=C(Nc1ccc(Cl)cc1)/C(=C1\CCCN1)[N+](=O)[O-]`, the inhibition is -2.59% (inactive).

For `Cc1ccc(Cn2cc(C(=O)NN)c(=O)c3ccc(F)cc32)cc1`, the inhibition is -4.45% (inactive).

Consider `O=C(NCCOc1cccnc1)c1ccc(OC2CCN(Cc3ccccn3)CC2)cc1`, for which the inhibition is 113% (active).

As to `CCCCCCCCn1c2c(c(=N)c3c1CCC3)CCCC2`, the inhibition was 24.6% (inactive).

For the compound `CC(=O)NCCc1ccc(S(=O)(=O)N(C)C2CCS(=O)(=O)C2)cc1` (stereo not drawn), the inhibition is 7.45% (inactive).

In the case of `COc1ccc(C2=NOC(Cn3nc(C(=O)NCc4ccc5c(c4)OCO5)cc3-c3ccccc3)C2)cc1` (stereo not drawn), the inhibition is 8.13% (inactive).

With `O=S(=O)(Cc1noc(-c2ccc(OC(F)(F)F)cc2)n1)c1ccc(F)cc1`, the inhibition is -11.6% (inactive).

Regarding `COc1ccc(/C=C/C2=CC(C)(C)NC(=S)N2)c(OC)c1`, the inhibition is -7.98% (inactive).

On to `CC1(C)CC(=O)C=C(N2CCCC2)C1`, for which the inhibition was 0.434% (inactive).

Regarding `CCOc1cc(C2C(C(=O)OC(C)C)=C(C)NC3=C2C(=O)CCC3)cc([N+](=O)[O-])c1O` (stereo not drawn), the inhibition is -2.99% (inactive).

In the case of `O=C(Oc1ccc(Br)cc1)c1cccnc1`, the inhibition was -11.9% (inactive).

Take `CCOC(=O)/C(=C\c1ccc([N+](=O)[O-])cc1)C(=O)c1cc(C(C)=O)c(Nc2ccccc2)s1`: the inhibition was 58.8% (active).

Consider `CC1CCCC(N2CCN(C(=O)c3ccc(F)cc3)CC2)C1` (stereo not drawn), for which the inhibition is -5.87% (inactive).

As for `CC(C)(C)SCCSC1=CC(=O)CC(c2ccccc2)C1` (stereo not drawn), the inhibition is 7.66% (inactive).

In the case of `COc1ccc(NC(=O)CN(C)C(=O)c2ccc(NC3CC3)c([N+](=O)[O-])c2)cc1`, the inhibition is -1.94% (inactive).

Regarding `CN(C)/C=C(\C#N)C(=O)c1cccnc1Oc1ccc(F)cc1F`, the inhibition is -6.11% (inactive).

For the compound `Cc1ccc(CN2CCNC(=O)C2CC(=O)NCc2csc(C(C)C)n2)cc1` (stereo not drawn), the inhibition is -3.33% (inactive).

In the case of `COc1ccc(/C=C(\C#N)c2c[nH]c3ccccc23)cc1`, the inhibition is 52.5% (active).

For `O=C(NCc1ccc2c(c1)OCO2)c1cc2c(s1)CS(=O)(=O)C2`, the inhibition was 5.68% (inactive).

For `CN(C)CCN(Cc1ccccc1)S(=O)(=O)c1csc(C(N)=O)c1`, the inhibition is 7.25% (inactive).

For `Cc1cc(Oc2ccc(Cl)cc2)nc(SCC(=O)c2ccccc2)n1`, the inhibition was -7.21% (inactive).

Consider `O=C(CN1C(=O)c2cccnc2Oc2ccc(Cl)cc21)NCCc1ccccc1`, for which the inhibition is 2.42% (inactive).

For the compound `CCOC(=O)c1sc(C)c2c1NC(C)(c1cccc3ccccc13)NC2=O` (stereo not drawn), the inhibition was -6.51% (inactive).

As to `O=C(c1cc(-c2ccc(Cl)s2)nc2ccccc12)N1CCOCC1`, the inhibition was -8.28% (inactive).

Regarding `CCCOc1ccc(C(=O)C(CCC(CNCC)C(=O)c2ccc(OCCC)cc2)CNCC)cc1` (stereo not drawn), the inhibition was 137% (active).

Regarding `CNS(=O)(=O)c1cccc(C(=O)NC2CCCc3ccccc32)c1` (stereo not drawn), the inhibition was -3.04% (inactive).

For the compound `CCOC(=O)C1=C(CSc2nnnn2C)N(C)C(=O)NC1c1ccccc1` (stereo not drawn), the inhibition is 0.916% (inactive).

As for `CCc1ccc(OCC2c3cc(OC)c(OC)cc3CCN2C(C)=O)cc1` (stereo not drawn), the inhibition was -19.6% (inactive).

Take `COC(=O)CN1C(=O)C(C)(C)Oc2ccc(C(=O)Nc3cccc(OC)c3)cc21`: the inhibition is -4.31% (inactive).

Turning to `Cc1cc(F)ccc1NC(=O)C(C)n1c2ccccc2c2nc(=O)cc(C)n21` (stereo not drawn), the inhibition was -6.86% (inactive).

Regarding `Cc1ccc2[nH]c(=O)c(CN3CCCCC3)c(-c3ccccc3)c2c1`, the inhibition is 4.95% (inactive).

For the compound `CC1CN(C2CCN(C(=O)COc3ccccc3)CC2)CC(C)O1` (stereo not drawn), the inhibition is -0.241% (inactive).

For `CC1(C)Oc2ccc3ccc(=O)oc3c2/C(=N/O)C1=O`, the inhibition is 0.973% (inactive).

Turning to `COc1ccccc1C(=O)NCCn1cc(SCC(=O)NCc2ccco2)c2ccccc21`, the inhibition was -1.46% (inactive).

On to `CC[C@H]1CN2CCc3cc(OC)c(OC)cc3[C@@H]2C[C@@H]1C[C@H]1NCCc2cc(OC)c(OC)cc21`, for which the inhibition is 71.3% (active).

For the compound `NC(=O)C1CC(=O)N(c2ccc(OCC(=O)NCc3ccccc3)cc2)C1` (stereo not drawn), the inhibition is -5.85% (inactive).

Turning to `CC1(C)O[C@H]2CC(=O)OCC23[C@H]2CC[C@@]4(C)[C@H](c5ccoc5)OC(=O)[C@H]5O[C@]54[C@]2(C)C(=O)C[C@@H]13` (stereo partly drawn), the inhibition is 4.22% (inactive).

On to `COc1cccc(NC(=O)c2ccccc2N(Cc2ccccc2)S(C)(=O)=O)c1`, for which the inhibition was 3.05% (inactive).

Turning to `CCOC(=O)c1cccc(NC(=O)CCn2nnc3ccccc32)c1`, the inhibition was 5.93% (inactive).

Take `CC(=O)c1ccc(N2Cc3ccccc3C2)cc1`: the inhibition was -5.06% (inactive).

In the case of `Cc1ccc(Nc2cc(C)nc3c(C)ccc([N+](=O)[O-])c23)cc1`, the inhibition was -0.482% (inactive).

For the compound `O=C(c1ccc(OC2CCN(Cc3ccccn3)CC2)cc1)N1CCCCCC1`, the inhibition was -3.12% (inactive).

Take `Cc1nnc(SC(C)C(=O)Nc2ccc(S(=O)(=O)NC3CCCCC3)cc2)s1` (stereo not drawn): the inhibition was -6.12% (inactive).

Regarding `O=C(/C=C/c1ccco1)Nc1cccc(-c2nc3ccccc3[nH]2)c1`, the inhibition was -10.7% (inactive).

Turning to `Cn1cc(CCC(=O)N2CCCC(C(=O)c3ccc(C(C)(C)C)cc3)C2)cn1` (stereo not drawn), the inhibition is -7.89% (inactive).

Regarding `COc1ccccc1N1CCN(C(=O)c2cc(=O)c3cc(C)cc(C)c3o2)CC1`, the inhibition is 58.9% (active).

Turning to `Cc1ccc(OC(=O)c2cncc(Br)c2)c(C)c1`, the inhibition was -5.3% (inactive).

For the compound `Cc1ccc(CNC(=O)c2cccnc2Cl)cc1`, the inhibition is 1.72% (inactive).

`COC(=O)c1ccc(C(=O)Nc2cc(Cl)ccc2Cl)cc1NC(=O)c1ccccc1C`: the inhibition was 5.33% (inactive).

Consider `CCN(CC)CCCN=C(N)N`, for which the inhibition was -2.78% (inactive).

Consider `Cc1ccc2cc(C#N)c(NCCNC(=S)NCCCN3CCOCC3)nc2c1`, for which the inhibition was 4.4% (inactive).

`COc1c(C(=O)N2CCCC2)ccc2ccccc12`: the inhibition is -16.2% (inactive).

Turning to `Cc1ccc(NC(=O)/C(=C/c2ccc([N+](=O)[O-])cc2)NC(=O)c2ccccc2)cc1`, the inhibition is -1.53% (inactive).

`CC(NC(=O)Cn1cc(C(F)(F)F)cc(Cl)c1=O)c1ccccc1` (stereo not drawn): the inhibition is -4.93% (inactive).

As to `CCCc1cc(=O)[nH]c(SCC(=O)c2cc(C)n(CCC)c2C)n1`, the inhibition was 0.606% (inactive).

For `CC1COc2ccccc2N1S(=O)(=O)c1ccccc1` (stereo not drawn), the inhibition is -0.313% (inactive).

Turning to `COc1ccccc1C1C2=C(COC2=O)Nc2cc3c(cc21)OCO3` (stereo not drawn), the inhibition is 71.8% (active).

As to `S=c1[nH]ccn1-c1ccc(Cl)cc1`, the inhibition is 1.81% (inactive).

Consider `COc1ccc(S(=O)(=O)N2CCOCC2)cc1NC(=O)COc1ccccc1`, for which the inhibition was -1.51% (inactive).

With `CC(C)CN(C(=O)c1cccc(S(=O)(=O)N2CCCCC2)c1)C1CCS(=O)(=O)C1` (stereo not drawn), the inhibition is 2.4% (inactive).

For the compound `O=C(NCc1ccc2c(c1)OCO2)c1sccc1Br`, the inhibition is -9.24% (inactive).

As for `Cc1ccc(NC(=O)c2cnc(SCC(=O)NCC3CCCO3)n(C)c2=O)cc1` (stereo not drawn), the inhibition is 1.95% (inactive).

Consider `COc1cc([N+](=O)[O-])ccc1NC(=S)N1CCN(c2ccccn2)CC1`, for which the inhibition was -1.41% (inactive).

With `CCOC(=O)c1c(C)[nH]c(C)c1S(=O)(=O)N(C)CC(=O)Nc1ccccc1C`, the inhibition was 1.31% (inactive).

Consider `COc1cc(C(CCN2CCN(c3ccccc3)CC2)c2c(OC)cc(OC)c3ccc(=O)oc23)cc(OC)c1OC` (stereo not drawn), for which the inhibition is -7.5% (inactive).

In the case of `CSCCC(NC(=O)COc1ccccc1)C(=O)OCCOc1ccc(Br)cc1` (stereo not drawn), the inhibition is 5.25% (inactive).

As to `N#Cc1c(-c2cccs2)nc(SCC(=O)c2ccc(Br)cc2)[nH]c1=O`, the inhibition is -2.63% (inactive).

With `CCOC(=O)c1c(C)[nH]c2c1-c1ccccc1C(=O)C2=O`, the inhibition was 74.1% (active).

For the compound `COC(=O)C(C(=O)Nc1cccc(Cl)c1C)C1CCCC1` (stereo not drawn), the inhibition is -7.59% (inactive).

Regarding `COc1ccc(S(=O)(=O)Nc2ccc3c(c2)OCO3)cc1Cl`, the inhibition is 4.86% (inactive).

As for `COc1ccc(C(=O)N[C@H](C(=O)NCc2ccccc2)C(C)C)cc1`, the inhibition was -8.87% (inactive).

Turning to `Cc1ccccc1NC(=O)c1nn(-c2ccc(F)c(F)c2)ccc1=O`, the inhibition is -12.5% (inactive).

On to `O=C(CNC(=O)c1ccccc1)Oc1ccc([N+](=O)[O-])cc1`, for which the inhibition is -1.21% (inactive).

Consider `O=C(/C=C/c1ccco1)Nc1ccc(Oc2ccccc2)cc1`, for which the inhibition is 66.3% (active).

On to `Cc1cccc(-n2ncc(C#N)c2-n2cccc2)c1`, for which the inhibition was -4.28% (inactive).
